# LDHA block: blocks human lactate dehydrogenase A. 480,000 tested, 0.15% active. P00338. purified LDHA, NADH/diaphorase-resazurin fluorescence; stronger effect = lower value. activity change, % (values are at about 110 or 230 µM); in the data active = activity change below about -30%; inconclusive = mostly about -25% to -30%
#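 Human LDH5 at 2 nM final in Tris HCl pH 7.4 with 0.06 mM NADH and 0.2 mM pyruvate, reacted 5 minutes at room temperature. Remaining NADH coupled via diaphorase/resazurin; resorufin fluorescence read at 0 and 20 minutes, normalized to enzyme-free and DMSO wells.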
# ClpP mod: qHTS Assay for Activators of ClpP | ATP-dependent Clp protease proteolytic subunit (Bacillus subtilis (strain 168)), P80244 | purified B. subtilis ClpP, FRET peptide cleavage, 20 min | Potency, µM (doses to about 57.5 µM) | 340,000 tested, 1.9% active | AID 651965, 2013; active = well fitted falling curve with a large enough effect; inconclusive = small, poorly fitted or top-dose-only effect; inactive = no such curve, though single readings can be large or run the other way; also: the source files actives as falling curves though it sought activators and does not explain the sign; nearly all actives have a fitted effect of over 65% in size
# Target sequence (P80244 whole entry, looked up): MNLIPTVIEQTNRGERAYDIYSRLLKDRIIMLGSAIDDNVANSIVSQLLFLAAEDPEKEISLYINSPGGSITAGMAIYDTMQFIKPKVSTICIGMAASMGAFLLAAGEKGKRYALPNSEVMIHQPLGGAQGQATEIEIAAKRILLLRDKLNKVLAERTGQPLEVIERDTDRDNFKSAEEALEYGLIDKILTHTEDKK
#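 Purified B. subtilis ClpP, 10 microg/mL final in Tris/HCl pH8 with KCl, BSA, glycerol and Tween-20, cleaved an Abz/nitrotyrosine-quenched decapeptide. Fluorescence (ex 320, em 430) was read at 0 and 20 min at room temperature. Delta was normalized to 5.8 microM ADEP and DMSO/no-enzyme controls.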
# RGS4 inh: inhibitors of human regulator of G protein signaling 4; P49798; Transcreener GDP fluorescence polarization, RGS4-accelerated GTP hydrolysis; Potency, µM (top dose mostly 114 µM), hits mostly inhibitors; 390,000 tested, 0.039% active; also: nearly all actives have a fitted effect of over 75% in size
# Target sequence (P49798 whole entry, looked up): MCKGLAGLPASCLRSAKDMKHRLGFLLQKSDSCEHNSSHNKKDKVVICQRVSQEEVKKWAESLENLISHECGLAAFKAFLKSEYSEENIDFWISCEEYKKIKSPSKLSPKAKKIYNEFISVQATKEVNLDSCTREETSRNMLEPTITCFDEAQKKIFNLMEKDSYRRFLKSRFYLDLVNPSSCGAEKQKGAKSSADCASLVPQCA
#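 MLSMR compounds (23 nl, pin-transferred) preincubated 10 min at room temperature with a 500nM (2x) first reagent, then RGS4 at 900nM (2x) plus Transcreener GDP mix added; fluorescence polarization (620/688 nm) read before and after 90 min at 30 °C.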
# S-ASM inh: inhibitors of human secretory acid sphingomyelinase. placental ASM, HMU-PC fluorogenic substrate, 60 min. Potency, µM (doses to about 57.5 µM), most hits filed as inhibitors. 340,000 tested, 0.006% active
#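 Human placenta-derived ASM enzyme was preincubated with compound for 10 minutes at room temperature, then given fluorogenic substrate HMU-PC0 (9 uM final) for 60 minutes at 37 °C; a pH 10 stop preceded fluorescence reading at Ex 386/Em 447 nm.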
# Mito fusion act: mitochondrial division inhibition or fusion activation. S. cerevisiae fusion-defective mutant growth rescue, CellTiterGlo 48 h. Potency, µM (highest dose often 46.1 µM), hits mostly activators. 320,000 tested, 0.23% active; also: nearly all actives have a fitted effect of over 45% in size
#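 S. cerevisiae fusion-defective temperature-sensitive mutants (e.g. fzo1-1, mgm1-5) grown 48 h at 37C in YPEG (ethanol/glycerol non-fermentable) medium with 23 nl compound per well; growth rescue read as CellTiterGlo luminescence.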
# mIDH1 inhibitor: inhibitors of human mutant IDH1 R132H | O75874 | AID 602179 | 390,000 tested, 0.093% active | Potency, µM (series often up to 76.6 µM), hits mostly inhibitors | IDH1-R132H enzyme, NADPH consumption, diaphorase/resazurin fluorescence; also: nearly all actives have a fitted effect of over 65% in size
#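 IDH1-R132H (0.5 ug/mL dispensed) in pH 7.5 Tris buffer was preincubated 30 min with compound, then given a substrate mix of 0.016 mM NADPH and 2 mM alpha-KG for 80 min at room temperature; remaining NADPH was read by diaphorase/resazurin fluorescence.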
# ClpP validation: validation of B. subtilis ClpP protease hits (inhibitors); shares compounds with ClpP mod; purified B. subtilis ClpP, FRET-FV substrate cleavage, 20 min; Potency, µM (doses to about 57.5 µM), actives largely listed as inhibitors; 470 tested, 40% active; AID 743245; also: nearly all actives have a fitted effect of over 70% in size
# A number is an active result; i = inactive; ? = inconclusive; nt = no result given. This is one part of a sample in which hits are shown more often than they occur. Unless noted, calls follow the shape of the dose curve; as a rule, active = well fitted curve in the direction sought with a large enough effect; inconclusive = small, poorly fitted or top-dose-only effect, or another doubt; inactive = no such curve, though single readings can be large; an effect the other way counts as inactive or inconclusive.
SMILES,LDHA block,ClpP mod,RGS4 inh,S-ASM inh,Mito fusion act,mIDH1 inhibitor,ClpP validation
O=C(NC1(c2ccccc2)CCC1)c1cccc(Cl)c1Cl,i,nt,nt,nt,nt,nt,nt
N#CNC(=Nc1ccc(F)cc1)SCc1cccc(F)c1,i,nt,nt,nt,nt,nt,nt
CCOC(=O)c1ccc(N2C(=O)c3n[nH]c(C)c3C2c2ccc(F)cc2)cc1 (stereo not drawn),i,nt,nt,nt,nt,nt,nt
Cc1c(C(=O)Nc2ccc(-c3nc4cc(Cl)ccc4o3)cc2)oc2ccccc12,i,8.9µM,i,nt,nt,i,15µM
O=c1c2c(nc3cc(-c4cccc(F)c4)[nH]n13)CCC2,i,nt,i,i,i,i,nt
CCOc1ccc(C(=O)NCC(=O)OCc2c(F)cccc2Cl)cc1OCC,i,i,i,i,i,i,nt
O=C1Nc2ccc(F)cc2C12Nc1ccccc1-c1nnc(SCc3ccccc3F)nc1O2 (stereo not drawn),i,i,i,i,i,i,i
COc1cccc(-c2cn3c(n2)sc2cc(C(=O)NC4CCCCCC4)ccc23)c1,i,4µM,i,nt,nt,i,24µM
COc1ccc(-c2nc3ccccc3s2)cc1NC(=O)c1cccc(F)c1,i,i,i,nt,nt,i,?
CCc1ccc2c(c1)NC(c1ccc(C)o1)=NC(c1ccc(F)cc1)=N2,i,nt,nt,nt,nt,nt,nt
CN(c1ccccc1C(=O)NC1CC2CCC1C2)S(=O)(=O)c1ccccc1 (stereo not drawn),i,7.9µM,i,i,i,i,i
O=C(Nc1ccc2c(c1)Cc1ccccc1-2)c1ccncc1,i,10µM,i,i,i,i,i
CC(=O)Cn1c(N2CCC(Cc3ccccc3)CC2)nc2c1c(=O)[nH]c(=O)n2C,i,i,i,i,i,i,nt
Cc1ccccc1CNC(=O)c1oc2c(c1C)-c1[nH]ncc1CC2,i,?,i,nt,nt,i,nt
Cc1cc(Nc2ccc(O)cc2)n2c(nc3ccccc32)c1C#N,i,nt,i,i,i,i,nt
O=C(Nc1ccccc1)c1cc2c(-c3ccccc3)nn(-c3ccccc3)c2s1,i,7.08µM,i,nt,nt,i,19.3µM
CCc1cc2c(N3CCN(C(=O)c4ccco4)CC3)ncnc2s1,i,2.82µM,i,i,i,i,i
COc1ccc2cc3cc(C(=O)Nc4ccccc4C)oc3nc2c1,i,i,i,nt,nt,i,15.3µM
CC(=O)NS(=O)(=O)c1ccc(NC(=S)NC(=O)c2ccco2)cc1,i,i,i,i,i,i,nt
O=C(Nc1cccc(Cl)c1Cl)c1cc(S(=O)(=O)NCc2ccc3c(c2)OCO3)ccc1F,i,i,i,nt,nt,i,?
NC(=O)c1ccccc1N=Cc1cccc(O)c1,i,nt,nt,nt,nt,nt,nt
Cc1cccc(CC(=O)Nc2ccc(C(=O)N3CCCCC3)cc2)c1,i,3.16µM,i,i,i,i,i
Cc1cccn2c(=O)c(/C=C(\C#N)C(=O)NCc3ccco3)c(N3CCOCC3)nc12,i,nt,i,i,i,i,nt
COc1cccc(-c2nc(COc3ccccc3C#N)cs2)c1OC,i,nt,nt,nt,nt,nt,nt
CCc1ccc(CN(C)C(C)C(=O)NCc2cccs2)cc1 (stereo not drawn),i,nt,nt,nt,nt,nt,nt
SMILES,LDHA block,ClpP mod,RGS4 inh,S-ASM inh,Mito fusion act,mIDH1 inhibitor,ClpP validation
Cc1cc(C)n2nc(NCc3ccccc3)nc2n1,i,10µM,i,i,i,i,24.3µM
COc1ccccc1C(=O)Nc1ccc(-c2nc3ccccc3s2)c(C)c1,i,2µM,i,nt,nt,i,i
CC(C)c1ccc(Nc2ncnc3c2c(-c2ccccc2)cn3-c2ccccc2)cc1,i,2.51µM,i,nt,nt,i,24.3µM
CCOC(=O)c1ccc(N2C(=O)c3n[nH]c(-c4cccs4)c3C2c2ccc(CC)cc2)cc1 (stereo not drawn),i,i,i,nt,nt,i,nt
N#Cc1ccc(Oc2c(-c3ccccc3)cccc2-c2ccccc2)cc1C#N,i,nt,nt,nt,nt,nt,nt
COCCCNC(=O)CC(NS(=O)(=O)c1ccc(C)cc1)c1ccc(OC)cc1 (stereo not drawn),i,i,i,i,i,i,nt
CCOC(=O)C1CCCN(c2ncnc3c2oc2ccccc23)C1 (stereo not drawn),i,i,i,i,i,i,i
CCCCc1c(C)c2ccc3oc(/C(=N/O)c4ccc(C)cc4)c(C)c3c2oc1=O,i,nt,nt,nt,nt,nt,nt
CC(=O)Nc1ccc(-c2cc(-c3ccc(NC(C)=O)cc3)nc(-c3ccccc3)n2)cc1,i,7.9µM,i,i,i,i,24µM
CCOC(=O)N1CCN(C(=O)COc2ccc3c(c2)C(=O)CC(C)(C)O3)CC1,i,i,i,i,i,i,nt
COc1ccc(-c2oc3ncn4nc(COc5c(C)cccc5C)nc4c3c2-c2ccc(OC)cc2)cc1,i,i,i,nt,nt,i,nt
CCOC(=O)c1oc2ccccc2c1NC(=O)COc1cccc(OC)c1,i,i,i,i,i,i,19µM
O=C(O)Cn1c(-c2cccs2)cc2cc(Cl)ccc21,i,i,i,nt,nt,nt,nt
Cc1cc(N2CCCCC2)nc2ccc(NC(=O)c3ccc(F)cc3)cc12,i,i,i,nt,nt,i,i
COC(=O)c1cc(Cl)c(NC(=O)c2cc3ccccc3o2)cc1OC,i,i,i,i,i,i,i
CCOC(=O)N1CCC(Nc2nc3ccccc3n3nnnc23)CC1,i,25.1µM,i,i,i,i,19.3µM
COc1cc(Cl)c(C)cc1NC(=O)C(C)N1CCN(S(=O)(=O)Cc2ccccc2)CC1 (stereo not drawn),i,nt,nt,nt,nt,nt,nt
Clc1ccc(Sc2ccc(Sc3ccc(Cl)cc3)nn2)cc1,i,nt,nt,nt,nt,nt,nt
Cc1cc(C)nc(Nc2ccccc2Br)n1,i,i,i,i,i,i,nt
CS(=O)(=O)Oc1ccc2c(c1)O/C(=C\c1ccncc1)C2=O,i,nt,nt,nt,nt,nt,nt
N#Cc1c2c(c(NCCN3CCOCC3)n3c1nc1ccccc13)CCCC2,i,?,i,i,i,i,nt
N#Cc1cccc(OCc2ccc(-c3ccccc3)cc2)c1,i,nt,nt,nt,nt,nt,nt
O=C(Cc1cccs1)Nc1ccc(-c2nnc(-c3ccccc3)o2)cc1,i,8.91µM,i,i,nt,i,12.2µM
CN(C)C(=O)C(F)(F)C(F)(F)C(F)(F)C(F)(F)C(=O)N(C)C,i,nt,nt,nt,nt,nt,nt
